FECH block – human FECH heme synthesis enzyme inhibition. hit rate 3.3% among 20,000. purified FECH, Ni-mesoporphyrin absorbance 550 nm. P22830. calls only at 10 µM (by protocol). AID 1671448;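 active = enzyme reaction rate more than 3 SD below the solvent-only control wells on the same plate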;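 also: lower slope than DMSO wells means FECH inhibition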
Target sequence (P22830 whole entry, looked up): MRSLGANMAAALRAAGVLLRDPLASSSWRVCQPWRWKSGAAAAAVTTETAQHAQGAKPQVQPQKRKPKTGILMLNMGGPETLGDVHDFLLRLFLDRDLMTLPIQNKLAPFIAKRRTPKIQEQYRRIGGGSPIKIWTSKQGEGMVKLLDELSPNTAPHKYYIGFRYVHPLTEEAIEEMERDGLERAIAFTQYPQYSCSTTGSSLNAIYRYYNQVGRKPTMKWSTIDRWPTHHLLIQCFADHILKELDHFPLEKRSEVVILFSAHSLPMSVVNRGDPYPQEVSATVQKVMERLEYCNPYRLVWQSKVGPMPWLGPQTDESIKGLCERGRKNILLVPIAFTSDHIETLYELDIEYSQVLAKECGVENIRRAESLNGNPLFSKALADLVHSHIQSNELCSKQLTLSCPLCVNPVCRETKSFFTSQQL
Starred values were filed as active, the others as inactive; i = inactive; + = active, no number. This is one part of a sample in which hits are shown more often than they occur.

SMILES	FECH block
Cc1ccc(NC(=O)CN2c3ccc(Br)cc3-c3ccccc3S2(=O)=O)cc1C	+
Cc1cccc(C(=O)Nc2nc3n(n2)C(c2ccc(Cl)cc2)C=C(c2ccccc2)N3)c1 (configuration not stated)	+
Cn1nnc(-c2ccc(C(=O)Nc3cnc4n3CCCC4)cc2)n1	+
COCCCNC(=O)c1ccc(Cn2c(=O)c3cc(OC)c(OC)cc3n(CC(N)=O)c2=O)cc1	i
COc1ccc(CNc2nc3nc(CN4CCOCC4)cc(=O)n3[nH]2)cc1	+
COc1ccc(Nc2c(-c3ccc4c(c3)CCCC4)c(=O)c2=O)c(OC)c1	+
CCOC(=O)CCc1c(C)nc2nc(CNc3ccc(Cl)cc3)[nH]n2c1=O	+
CCc1c(C)nc2ncnn2c1Sc1ccc(NC(=O)c2cccc(C)c2)cc1	i
Cc1ccc(OCC(=O)Nc2cccc(OCc3cc(=O)n4cc(Cl)ccc4n3)c2)cc1C	i
CCCc1cc(Sc2ccc(NC(=O)c3cccc(C)c3)cc2)n2ncnc2n1	i
O=C1N(CC2CCC2)CCCC1(O)CNCc1ccc2c(c1)OCCCO2 (configuration not stated)	i
CC(C)CC1(CO)CCCN(C(=O)CCC(=O)NC2CCCC2)C1 (configuration not stated)	i
CCn1c(C2CCN(C(=O)c3cc(C(C)C)[nH]n3)CC2)n[nH]c1=O	i
Cc1cccc(CN2CCCN(CC(=O)Nc3ccc(F)c(Cl)c3)S2(=O)=O)c1	+
O=C(CN1c2ccc(Br)cc2-c2ccccc2S1(=O)=O)NCc1ccccn1	+
Cc1c(CN2Cc3ncccc3C2=O)oc2ccccc12	i
COc1cc(CC(=O)N2CCC3(CCCNC3)C2)cc(OC)c1OC (configuration not stated)	i
Cc1cc(C)n2nc(CN(C(=O)Cc3ccccc3)c3ccccc3)nc2n1	+
CC(C(=O)NCc1cn2c(n1)SCC2)N1C(=O)c2cccc3cccc1c23 (configuration not stated)	i
CC(C)Cc1ccc(S(=O)(=O)N2CCN(c3cc(-c4ccc(F)cc4)ncn3)CC2)cc1	i
CCOc1ccc(CC(=O)Nc2cc(C)nn2-c2ncnc3c2cnn3-c2cccc(Cl)c2)cc1	i
CCCN(Cc1cccnc1)C(=O)c1cccc(Oc2ncccn2)c1	i
CCCNC(=O)Cn1c(=O)n(Cc2ccc(C(=O)NC)cc2)c(=O)c2cc(OC)c(OC)cc21	i
CC(C)(C)CNC(=O)c1[nH]cnc1C(=O)NC1CCCCC1	i
Cc1c(C(=O)NC2CCC(n3cnnc3)CC2)cnn1-c1ccccn1 (configuration not stated)	i
SMILES	FECH block
CC(C)(C)c1ccc(-c2nc3nc(CNc4cccc(C(F)(F)F)c4)cc(=O)n3[nH]2)cc1	i
Cc1cccc(S(=O)(=O)N2CCN(c3nc(C)cc(N(C)C)n3)CC2)c1	i
COC(=O)CN1CCC(NC2CCSC2)CC1 (configuration not stated)	i
CCOc1ccc(C(=O)Nc2ccc(Nc3nc(C)cc(N4CCCC4)n3)cc2)cc1	i
CCOCCn1cnc(-c2ccccc2)c1-c1ccc(-c2ccn[nH]2)s1	i
Cc1ccc(OCC(=O)Nc2ccccc2Sc2c(C)c(C)nc3ncnn23)cc1	i
CC(C)C(=O)Nc1nc2n(n1)C(c1ccc(Cl)cc1)C=C(c1ccccc1)N2 (configuration not stated)	i
O=C(Nc1nc2n(n1)C(c1ccccc1)C=C(c1ccccc1)N2)c1cccs1 (configuration not stated)	i
Cc1ccc(Cl)cc1NC(=O)CN1CCCN(Cc2ccccc2)S1(=O)=O	i
CCOc1ccc(N(Cc2nc3nc(C)cc(C)n3n2)C(=O)c2cccc(Cl)c2)cc1	i
Cc1cccc(Nc2nc(NCc3ccccc3)nc3c2cnn3-c2ccccc2)c1	i
CCc1c(C)nc2ncnn2c1Sc1ccc(NC(=O)Nc2ccsc2C(=O)OC)cc1	+
COc1cccc(-c2cc(N3CCN(S(=O)(=O)c4ccc(F)cc4)CC3)ncn2)c1	i
Cc1ccc(C(C)NC(=O)CN(Cc2cnn(C)c2)C2CC2)cc1 (configuration not stated)	i
CCc1c(C)nc2ncnn2c1Sc1ccc(NC(=O)c2ccc(OC)cc2)cc1	i
Cc1ccc(CNC(=O)CN2C(=O)C3CCCCN3C(=O)c3ccccc32)cc1 (configuration not stated)	i
Cc1ccc(Cn2c(CNS(C)(=O)=O)nc3cccnc32)cc1	i
CCNC(=O)[C@@H]1C[C@@H](N)CN1C(=O)c1cc(C(F)(F)F)ccc1Cl	i
Cc1ccc2nc(CN(C)Cc3ccnc(C(C)C)n3)[nH]c2c1	i
CC(=O)c1ccc(N2CCN(C(=O)c3cc(C)nc4c(C)cccc34)CC2)cc1	i
Cc1cc(C)n2nc(CN(C(=O)C(C)(C)C)c3ccc(Cl)cc3)nc2n1	i
COc1cccc(Cn2c(CNC(=O)c3cccc(Cl)c3)nc3cccnc32)c1	i
CCc1ccc(NC(=O)N2CCN(c3cc(-c4cccc(OC)c4)ncn3)CC2)cc1	i
CCOc1ccccc1NC(=O)CC(=O)NCc1ncc[nH]1	i
Cc1ccc(CN2CCN(CC(=O)Nc3cc(C)cc(C)c3)S2(=O)=O)cc1	i
COc1ccc(NC(=O)CN2CCN(Cc3ccc(C)cc3)S2(=O)=O)cc1	i
Cc1ccc(C(=O)Nc2nc3n(n2)C(c2ccc(F)cc2)C=C(c2ccccc2)N3)cc1 (configuration not stated)	i
CN1CCN(C(=O)c2ccc3ncccc3c2)CC1=O	i
